Assay results published in PubChem BioAssay (EPA / NIEHS).
Activity calls are given as the source filed them. How the source made its calls: active means hit-call score of the fitted dose curve at least 0.9, where 1 is the maximum; inactive means score below 0.9.

Tests used:
[1] = ATG_CRE_CIS: Attagene CIS-FACTORIAL HepG2 Assay for human cAMP Responsive Element (CRE) binding protein 3 (AID 2282926); conditions: HepG2 CRE cis-reporter, Attagene multiplexed mRNA; actives raise or lower the signal
Procedure, shortened: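 HepG2 cells transiently transfected with a multiplexed reporter library (CRE-driven unit among them) were dosed for 24 h. Reporter mRNA was quantified by RT-PCR, fluorescent labelling, HpaI digestion and capillary electrophoresis, with bidirectional fitting against DMSO baseline.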

[2] = target: CCAAT/enhancer-binding protein beta (Homo sapiens) (UniProt P17676); experiment: ATG_C_EBP_CIS: Attagene CIS-FACTORIAL HepG2 Assay for human CCAAT/Enhancer Binding Protein (C/EBP) beta (AID 2282927); conditions: HepG2 Attagene cis-factorial transcription factor reporter; actives raise or lower the signal
Sequence of CCAAT/enhancer-binding protein beta (Homo sapiens) (P17676 whole entry, looked up): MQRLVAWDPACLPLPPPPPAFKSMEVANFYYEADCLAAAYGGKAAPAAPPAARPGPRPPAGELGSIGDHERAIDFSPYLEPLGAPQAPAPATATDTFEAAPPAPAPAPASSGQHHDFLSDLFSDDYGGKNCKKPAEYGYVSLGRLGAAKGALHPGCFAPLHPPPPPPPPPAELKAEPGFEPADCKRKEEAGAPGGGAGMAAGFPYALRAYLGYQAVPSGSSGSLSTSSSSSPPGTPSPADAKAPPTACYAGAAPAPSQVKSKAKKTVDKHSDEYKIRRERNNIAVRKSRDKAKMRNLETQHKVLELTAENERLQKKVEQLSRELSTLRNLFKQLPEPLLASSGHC
Procedure, shortened: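 Following a 24 h incubation with test chemical, transfected HepG2 cells yielded RNA whose reporter transcripts were quantified by RT-PCR and fluorescent capillary electrophoresis, with DMSO serving as baseline for bidirectional fitting.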

[3] = ATG_CMV_CIS: Attagene CIS-FACTORIAL HepG2 Assay for human CMV (Internal Marker) (AID 2282928); conditions: HepG2 CMV promoter reporter, transcription factor profiling; actives raise or lower the signal;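 further: endpoint acts as a background internal control marker rather than a target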
Procedure, shortened: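 Cell system: HepG2, transiently transfected multiple reporter units under cis promoters. Exposure: 24 h. Detection: RT-PCR, FAM labeling, HpaI digestion, capillary electrophoresis. Analysis: bidirectional, DMSO baseline.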

[4] = ATG_DR4_LXR_CIS: Attagene CIS-FACTORIAL HepG2 Assay for human Liver X Receptor (LXR), DR4 submotif (AID 2282929); conditions: HepG2 Attagene DR4 cis-reporter, mRNA transcription; actives raise or lower the signal
Procedure, shortened: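 Transiently transfected HepG2 liver cells; cis-regulated reporters; 24 h dosing. RT-PCR plus CE read-out of reporter mRNA. DMSO baseline, bidirectional curve fitting.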

[5] = target: Aryl hydrocarbon receptor (Homo sapiens) (UniProt P35869); experiment: ATG_Ahr_CIS: Attagene CIS-FACTORIAL HepG2 Assay for human Aryl Hydrocarbon Receptor (Ahr) (AID 2282930); conditions: HepG2 AhR cis-factorial reporter transcription; actives raise or lower the signal
Sequence of Aryl hydrocarbon receptor (Homo sapiens) (P35869 whole entry, looked up): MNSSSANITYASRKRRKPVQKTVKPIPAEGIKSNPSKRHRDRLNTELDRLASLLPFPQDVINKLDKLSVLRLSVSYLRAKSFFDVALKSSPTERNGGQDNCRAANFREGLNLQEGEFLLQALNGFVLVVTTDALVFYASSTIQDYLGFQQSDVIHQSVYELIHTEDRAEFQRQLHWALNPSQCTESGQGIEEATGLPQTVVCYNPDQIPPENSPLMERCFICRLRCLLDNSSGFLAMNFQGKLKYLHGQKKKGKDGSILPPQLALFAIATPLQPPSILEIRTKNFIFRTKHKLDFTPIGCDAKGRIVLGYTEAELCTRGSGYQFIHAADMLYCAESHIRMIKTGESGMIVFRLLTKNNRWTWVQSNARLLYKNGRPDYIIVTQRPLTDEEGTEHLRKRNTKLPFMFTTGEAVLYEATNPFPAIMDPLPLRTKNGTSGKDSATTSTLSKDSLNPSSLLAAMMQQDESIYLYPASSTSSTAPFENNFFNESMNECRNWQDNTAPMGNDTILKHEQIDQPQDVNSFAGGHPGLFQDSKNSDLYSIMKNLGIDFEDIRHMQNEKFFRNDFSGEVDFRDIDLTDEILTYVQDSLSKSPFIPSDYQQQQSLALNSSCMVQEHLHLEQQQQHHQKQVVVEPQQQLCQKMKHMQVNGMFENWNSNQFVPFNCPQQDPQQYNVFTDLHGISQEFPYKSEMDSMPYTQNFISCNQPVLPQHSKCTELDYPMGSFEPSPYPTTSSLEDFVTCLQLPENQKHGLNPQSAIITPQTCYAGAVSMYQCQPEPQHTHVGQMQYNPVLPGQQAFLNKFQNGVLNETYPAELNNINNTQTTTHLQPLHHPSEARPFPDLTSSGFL
Procedure, shortened: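 Values derive from bidirectional fitting against DMSO negative control. Underlying signal: cis-element reporter mRNA in transiently transfected HepG2, harvested 24 h post-dose and measured by RT-PCR plus capillary electrophoresis.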

[6] = ATG_AP_1_CIS: Attagene CIS-FACTORIAL HepG2 Assay for human Activator Protein 1 (AP-1) (AID 2282931); conditions: HepG2 Attagene cis-factorial AP-1 reporter mRNA; actives raise or lower the signal
Procedure, shortened: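 We transfected HepG2 cells transiently with a set of cis-regulated reporter transcription units, dosed them for 24 h, and quantified reporter mRNA via RT-PCR and capillary electrophoresis, scoring gain or loss of signal relative to DMSO.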

[7] = ATG_AP_2_CIS: Attagene CIS-FACTORIAL HepG2 Assay for human Activator Protein 2 (AP-2) (AID 2282932); conditions: HepG2 AP-2 cis-reporter, Attagene transcription factor profiling; actives raise or lower the signal
Procedure, shortened: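 HepG2 cells were transiently transfected with multiple cis-promoter reporter transcription units and dosed for 24 h. Reporter mRNA was measured by RT-PCR with capillary electrophoresis fluorescence; bidirectional fits relative to DMSO baseline.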

[8] = ATG_BRE_CIS: Attagene CIS-FACTORIAL HepG2 Assay for human Bone Morphogenetic Protein (BMP) Response Element (BRE) (AID 2282933); conditions: HepG2 BMP response element reporter, Attagene transcription factor profiling; actives raise or lower the signal
Procedure, shortened: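 Transient MRTU transfection of human HepG2 liver cells; 24 h compound treatment; total RNA isolated, reverse-transcribed, PCR-amplified, 6-FAM labelled, HpaI-cut, capillary electrophoresis. DMSO = negative control/baseline, bidirectional fit.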

[9] = target: Retinoic acid receptor alpha (Homo sapiens) (UniProt P10276); experiment: ATG_DR5_RAR_CIS: Attagene CIS-FACTORIAL HepG2 Assay for human Retinoic Acid Receptor Alpha (RARE), DR5 submotif (AID 2282934); conditions: HepG2 Attagene cis-factorial RARE DR5 reporter, mRNA; actives raise or lower the signal;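 on AC50: reporter responds to endogenous RAR alpha beta and gamma in HepG2 not RARA alone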
Sequence of Retinoic acid receptor alpha (Homo sapiens) (P10276 whole entry, looked up): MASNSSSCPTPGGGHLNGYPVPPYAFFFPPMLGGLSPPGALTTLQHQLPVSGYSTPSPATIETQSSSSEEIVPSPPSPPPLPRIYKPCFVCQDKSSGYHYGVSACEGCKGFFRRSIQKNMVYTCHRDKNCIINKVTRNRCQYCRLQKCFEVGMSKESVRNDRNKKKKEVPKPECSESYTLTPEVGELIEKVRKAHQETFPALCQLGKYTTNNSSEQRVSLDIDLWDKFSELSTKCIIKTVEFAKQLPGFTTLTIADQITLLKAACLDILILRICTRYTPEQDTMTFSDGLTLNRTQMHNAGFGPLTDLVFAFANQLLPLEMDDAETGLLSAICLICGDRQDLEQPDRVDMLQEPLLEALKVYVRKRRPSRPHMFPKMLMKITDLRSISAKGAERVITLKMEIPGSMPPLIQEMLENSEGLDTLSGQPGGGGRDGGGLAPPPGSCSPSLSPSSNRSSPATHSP
Procedure, shortened: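 Endpoint fitted in both directions relative to DMSO as negative control. It reflects DR5 cis-element reporter mRNA induction in transiently transfected HepG2 cells, measured 24 h after dosing through RT-PCR and fluorescent capillary electrophoresis.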

[10] = target: Transcription factor E2F1 (Homo sapiens) (UniProt Q01094); experiment: ATG_E2F_CIS: Attagene CIS-FACTORIAL HepG2 Assay for human E2F Transcription Factor 1 (AID 2282935); conditions: HepG2 Attagene cis-reporter, E2F reporter RNA transcripts; actives raise or lower the signal
Sequence of Transcription factor E2F1 (Homo sapiens) (Q01094 whole entry, looked up): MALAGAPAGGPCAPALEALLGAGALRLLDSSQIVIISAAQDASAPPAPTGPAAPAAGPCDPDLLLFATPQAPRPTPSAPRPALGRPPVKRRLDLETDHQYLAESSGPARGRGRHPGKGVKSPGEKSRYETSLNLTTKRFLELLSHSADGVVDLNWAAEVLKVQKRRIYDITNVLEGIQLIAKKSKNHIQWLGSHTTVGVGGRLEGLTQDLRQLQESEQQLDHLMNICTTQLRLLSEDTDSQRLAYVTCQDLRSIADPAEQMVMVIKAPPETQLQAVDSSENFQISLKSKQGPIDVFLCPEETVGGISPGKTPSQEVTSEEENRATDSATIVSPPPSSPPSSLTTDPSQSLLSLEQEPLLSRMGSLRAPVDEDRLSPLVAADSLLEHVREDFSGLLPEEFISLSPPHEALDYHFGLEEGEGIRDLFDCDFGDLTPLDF
Procedure, shortened: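 HepG2 cells transiently transfected with multiplexed cis-element reporter units, dosed for 24 h. Reporter mRNA measured by RT-PCR, 6-FAM primer-extension labeling, HpaI digestion and capillary electrophoresis; bidirectional fit versus DMSO baseline.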

[11] = ATG_E_Box_CIS: Attagene CIS-FACTORIAL HepG2 Assay for human Enhancer Box (E-box) (AID 2282936); conditions: HepG2 E-box cis-reporter transcription, actives raise or lower the signal
Procedure, shortened: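 HepG2 cells transiently transfected with multiplexed cis-element reporter units sensing endogenous transcription factor activity; 24 h compound exposure. Reporter mRNA measured by RT-PCR, 6-FAM primer extension, HpaI digestion and capillary electrophoresis; bidirectional fit versus DMSO.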

[12] = ATG_M_61_CIS: Attagene CIS-FACTORIAL HepG2 Assay for M61 Transcription Factor (Internal Marker) (AID 2282937); conditions: HepG2 Attagene CIS-FACTORIAL M61 internal marker reporter; actives raise or lower the signal
Procedure, shortened: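 Multiplexed reporter mRNA assay, HepG2 human hepatoma cells, 24 h treatment. Signal: FAM-labelled, HpaI-digested RT-PCR fragments by CE. Fit: bidirectional, baseline DMSO.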

[13] = ATG_EGR_CIS: Attagene CIS-FACTORIAL HepG2 Assay for human Early Growth Response 1 (EGR1) (AID 2282938); conditions: HepG2 Attagene CIS-FACTORIAL EGR reporter mRNA; actives raise or lower the signal
Procedure, shortened: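 Multiplexed cis-reporter system in human hepatoma HepG2 cells, transiently transfected. Cells are dosed for 24 h; reporter transcripts are amplified, fluorescently tagged and sized by capillary electrophoresis, with DMSO as negative control.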

[14] = ATG_M_19_CIS: Attagene CIS-FACTORIAL HepG2 Assay for M19 Transcription Factor (Internal Marker) (AID 2282939); conditions: HepG2 Attagene CIS-FACTORIAL M19 internal marker reporter; actives raise or lower the signal
Procedure, shortened: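 Transfect HepG2 with MRTU reporter library → dose chemical, 24 h → isolate total RNA, reverse-transcribe with oligo(dT) → PCR, 6-FAM label, HpaI cut (2 h, 37 C) → capillary electrophoresis. Bidirectional fit vs DMSO.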

[15] = ATG_Ets_CIS: Attagene CIS-FACTORIAL HepG2 Assay for human Erythroblast Transformation Specific (ETS) (AID 2282941); conditions: HepG2 ETS cis-reporter transcription, actives raise or lower the signal
Procedure, shortened: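 After transient cis-reporter transfection, HepG2 cells receive test chemical for 24 h. Reporter mRNA levels, measured by RT-PCR and capillary electrophoresis fluorescence, are analysed bidirectionally relative to the DMSO baseline.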

[16] = target: Hepatocyte nuclear factor 3-beta (Homo sapiens) (UniProt Q9Y261); experiment: ATG_FoxA2_CIS: Attagene CIS-FACTORIAL HepG2 Assay for human Forkhead box A2 (FOXA2) (AID 2282942); conditions: HepG2 cis-reporter transcription factor activity, 24 h; actives raise or lower the signal
Sequence of Hepatocyte nuclear factor 3-beta (Homo sapiens) (Q9Y261 whole entry, looked up): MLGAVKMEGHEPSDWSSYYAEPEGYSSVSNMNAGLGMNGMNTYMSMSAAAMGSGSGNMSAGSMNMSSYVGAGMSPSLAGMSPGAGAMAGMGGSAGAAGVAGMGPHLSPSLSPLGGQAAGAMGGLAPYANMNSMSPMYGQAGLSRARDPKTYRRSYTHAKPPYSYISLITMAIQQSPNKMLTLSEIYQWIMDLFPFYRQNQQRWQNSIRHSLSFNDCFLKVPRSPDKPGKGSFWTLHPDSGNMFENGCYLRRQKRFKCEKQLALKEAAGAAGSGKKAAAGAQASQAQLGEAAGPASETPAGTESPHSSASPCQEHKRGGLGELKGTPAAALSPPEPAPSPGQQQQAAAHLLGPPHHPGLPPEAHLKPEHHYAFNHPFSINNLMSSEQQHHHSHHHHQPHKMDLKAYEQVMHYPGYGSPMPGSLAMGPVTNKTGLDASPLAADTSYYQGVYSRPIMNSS
Procedure, shortened: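 Multiplexed cis-element reporter assay in transiently transfected HepG2. Twenty-four hours post-dosing, RNA was reverse-transcribed, amplified, FAM-labelled, HpaI-digested and separated by CE. Activity gain or loss relative to DMSO.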

[17] = ATG_FoxO_CIS: Attagene CIS-FACTORIAL HepG2 Assay for human Forkhead box O (FoxO) (AID 2282943); conditions: HepG2 Attagene cis-reporter, FoxO element, mRNA; actives raise or lower the signal
Procedure, shortened: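 Values reflect reporter mRNA induction or loss in HepG2 cells 24 h post-dosing, fitted bidirectionally with DMSO as negative control and baseline. Detection used RT-PCR and fluorescence capillary electrophoresis.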

[18] = ATG_GATA_CIS: Attagene CIS-FACTORIAL HepG2 Assay for human GATA Binding Protein (AID 2282944); conditions: HepG2 GATA cis-element reporter, Attagene multiplex mRNA; actives raise or lower the signal
Procedure, shortened: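 Transient MRTU transfection, HepG2, 24 h compound exposure. Total RNA → oligo(dT) RT → PCR → 6-FAM primer extension → HpaI cut → CE. Bidirectional fit vs DMSO.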

[19] = ATG_GLI_CIS: Attagene CIS-FACTORIAL HepG2 Assay for human Zinc Finger Protein GLI1 (AID 2282945); conditions: HepG2, Attagene cis-factorial reporter mRNA, GLI element; actives raise or lower the signal
Procedure, shortened: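 HepG2 cells transiently transfected with cis-promoter multiplexed reporter units report endogenous transcription factor activity. After 24 h chemical exposure, reporter mRNA was quantified by RT-PCR, 6-FAM labelling, HpaI digestion and capillary electrophoresis, with bidirectional fitting against DMSO.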

[20] = ATG_ERE_CIS: Attagene CIS-FACTORIAL HepG2 Assay for Estrogen Response Element (ERE) (AID 2282940); conditions: HepG2 ERE cis-reporter, Attagene RNA transcript; actives raise or lower the signal
Procedure, shortened: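 Transient MRTU transfection of human HepG2; cis-element promoters; 24 h dosing; total RNA → RT (oligo dT) → PCR → 6-FAM primer extension → HpaI digest → CE fluorescence. Bidirectional fit, DMSO baseline.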

Measured: AC50

Clc1nc(Cl)c(Cl)c(Cl)c1Cl
not listed: [20]
inactive: all other assays above

Fc1ccccc1[C@@H](F)COC1CCC(Nc2ncnc3[nH]ncc23)CC1 (some centres not stated)
active: [1] 25.5 µM | [3] 24.4 µM | [8] 24.6 µM | [10] 25.6 µM | [11] 177 µM | [13] 5.72 µM
not listed: [14] | [20]
inactive: all other assays above

CCN(C(=O)c1cc(C)cc(OC[C@H](C)Nc2ccncc2)c1)C(C)C
active: [4] 67.5 µM
not listed: [20]
inactive: all other assays above

CC[C@H]1OC(=O)[C@H](C)[C@@H](O[C@H]2C[C@@](C)(OC)[C@@H](O)[C@H](C)O2)[C@H](C)[C@@H](O[C@@H]2O[C@H](C)C[C@H](N(C)C)[C@H]2O)[C@](C)(O)C[C@@H](C)C(=O)[C@H](C)[C@@H](O)[C@]1(C)O
not listed: [20]
inactive: all other assays above

CCCCCCCCCCCCc1ccccc1
not listed: [20]
inactive: all other assays above

O=C(CCCCCCCCc1cccnc1)N1CCC(C=C(c2ccccc2)c2ccccc2)CC1
active: [1] 14.5 µM | [2] 9.03 µM | [3] 14 µM | [4] 14.4 µM | [5] 0.874 µM | [6] 9.05 µM | [7] 56.3 µM | [8] 3.07 µM | [9] 1.66 µM | [12] 59.8 µM | [13] 17 µM
inactive: [10] | [11] | [15] | [16] | [17] | [18] | [19]

O=C1CCCCCN1
not listed: [20]
inactive: all other assays above

O=C1CCC(N2C(=O)c3ccccc3C2=O)C(=O)N1 (configuration not stated)
not listed: [20]
inactive: all other assays above

CC(C)=CCCC(C)CCO (configuration not stated)
active: [20] 65.7 µM
inactive: all other assays above

O=c1n(CC2CO2)c(=O)n(CC2CO2)c(=O)n1CC1CO1 (configuration not stated)
active: [1] 44.5 µM | [2] 75.7 µM | [6] 4.4 µM | [13] 100 µM | [15] 100 µM | [17] 31.7 µM
inactive: all other assays above

Cc1ccc(N)cc1O
active: [5] 2.56 µM
not listed: [14]
inactive: all other assays above

Nc1nc2ncc(CNc3ccc(C(=O)N[C@@H](CCC(=O)O)C(=O)O)cc3)nc2c(=O)[nH]1
not listed: [14] | [20]
inactive: all other assays above
